This passage reports Potency results from PubChem BioAssay (NCATS).

Records with an inconclusive call do not appear. Activity calls are given as the source filed them. Unless noted, the call rests on the fitted dose curve.

Test [1] is described as follows: qHTS for Inhibitors of the Functional Ribonucleoprotein Complex (vRNP) of Lassa (LASV) Arenavirus: LASV Primary Screen - GLuc reporter signal (AID 1347082; calls by dose curve; tested in HEK293 reporter line; further: nearly all actives have a fitted effect of over 60% in size). The conditions noted are these: LASV minigenome vRNP, Gaussia luciferase reporter; series mostly up to 57.5 µM. For orientation: In qHTS, concentration-response curves come from the screen itself.
Test [2] can be described thus: qHTS for Inhibitors of the Functional Ribonucleoprotein Complex (vRNP) of Lassa (LASV) Arenavirus: Viability assay - alamar blue signal for LASV Primary Screen (AID 1347083; calls by dose curve; tested in HEK293 reporter line; further: nearly all actives have a fitted effect of over 80% in size). To be noted: cell viability, alamar blue fluorescence (LASV minigenome counter-screen); series mostly up to 57.5 µM.
Test [3] can be described thus: qHTS for Inhibitors of the Functional Ribonucleoprotein Complex (vRNP) of Lymphocytic Choriomeningitis Arenaviruses (LCMV): Viability assay - alamar blue signal for LCMV Primary Screen (AID 1347085; calls by dose curve; tested in HEK293 reporter line; further: nearly all actives have a fitted effect of over 80% in size). The conditions noted are these: alamar blue viability counter-screen, LCMV vRNP screen cells; series mostly up to 57.5 µM.
The target of test [4] is Nucleoprotein (Lymphocytic choriomeningitis virus (strain Armstrong)) (UniProt P09992). In words: qHTS for Inhibitors of the Functional Ribonucleoprotein Complex (vRNP) of Lymphocytic Choriomeningitis Arenaviruses (LCMV): LCMV Primary Screen - GLuc reporter signal (AID 1347086). Further: nearly all actives have a fitted effect of over 70% in size. To be noted: LCMV minigenome vRNP cell assay, Gaussia luciferase reporter; series mostly up to 57.5 µM.
Potency means the concentration at half of the fitted maximal effect.

Sequence of Nucleoprotein (Lymphocytic choriomeningitis virus (strain Armstrong)) (P09992 whole entry, looked up): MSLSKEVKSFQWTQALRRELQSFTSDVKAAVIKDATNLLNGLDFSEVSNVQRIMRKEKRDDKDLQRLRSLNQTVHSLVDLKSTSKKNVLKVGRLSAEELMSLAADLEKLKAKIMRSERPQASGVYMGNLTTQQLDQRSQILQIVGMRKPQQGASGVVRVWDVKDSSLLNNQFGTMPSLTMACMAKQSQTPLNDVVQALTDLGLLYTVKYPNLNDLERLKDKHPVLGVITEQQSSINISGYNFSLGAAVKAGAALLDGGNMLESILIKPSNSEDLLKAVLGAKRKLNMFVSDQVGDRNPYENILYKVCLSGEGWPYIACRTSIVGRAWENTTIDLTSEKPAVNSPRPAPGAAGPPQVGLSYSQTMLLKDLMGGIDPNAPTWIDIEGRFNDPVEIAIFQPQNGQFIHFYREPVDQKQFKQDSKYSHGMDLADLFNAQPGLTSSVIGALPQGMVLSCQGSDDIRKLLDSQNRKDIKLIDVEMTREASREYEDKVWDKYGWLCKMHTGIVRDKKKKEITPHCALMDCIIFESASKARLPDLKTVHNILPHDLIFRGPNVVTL

On to `NCCS`, for which the Potency entry in test [1], in test [2], in test [3] and in test [4] was “inactive” each time.

With `Oc1cccc(-c2nc(N3CCOCC3)c3oc4ncccc4c3n2)c1`, the Potency in test [1] is 0.993 µM (active); in test [2], 0.885 µM (active); in test [3], 1.4 µM (active); in test [4], 1.4 µM (active).

For the molecule `NC(CO)C(=O)NNCc1ccc(O)c(O)c1O` (configuration not stated), the Potency result in test [1], in test [2], in test [3] and in test [4] was “inactive” each time.

As for `Oc1c(I)cc(I)c2cccnc12`, the Potency entry in test [1], in test [2], in test [3] and in test [4] was “inactive” in each case.

Take `Cc1cc(Nc2nc(N[C@@H](C)c3ncc(F)cn3)ncc2Cl)n[nH]1`: the Potency entry in test [1], in test [2], in test [3] and in test [4] was “inactive” in each case.

Turning to `O=C(O)c1ccccc1NCCc1ccccc1`, the Potency entry in test [1], in test [2], in test [3] and in test [4] was “inactive” throughout.

For the molecule `c1ccc2occc2c1`, the Potency result in test [1], in test [2], in test [3] and in test [4] was “inactive” throughout.

Regarding `OC[C@H]1O[C@@H](n2cnc3c2NC=NC[C@@H]3O)C[C@H]1O`, the Potency entry in test [1], in test [2], in test [3] and in test [4] was “inactive” in each case.

In the case of `CC1=C(CO)C(=O)O[C@@H]([C@@H](C)[C@H]2CC[C@H]3[C@@H]4C[C@H]5O[C@]56[C@@H](O)C=CC(=O)[C@]6(C)[C@@H]4CC[C@]23C)C1`, the Potency in test [1] is 0.863 µM (active); in test [2], 3.06 µM (active); in test [3] it was 3.85 µM (active); in test [4] it was 1.53 µM (active).

As for `Cc1ccc(S(=O)(=O)Nc2cc(Cl)ccc2C(=O)Nc2nc(-c3ccccc3)cs2)cc1`, the Potency result in test [1], in test [2], in test [3] and in test [4] was “inactive” in each case.

On to `Nc1ccc(O)c([N+](=O)[O-])c1`, for which the Potency result in test [1], in test [2], in test [3] and in test [4] was “inactive” each time.

For `CC(=O)NCCC(=O)N[C@@H](CCC(N)=O)C(=O)N[C@@H](CO)C(=O)N[C@@H](CCC(N)=O)C(=O)N[C@@H](CCC(N)=O)C(=O)N[C@H](C(=O)N[C@@H](Cc1ccccc1)C(=O)N[C@]1(C)CCCCCCC=CCCC[C@@](C)(C(=O)N[C@@H](CCC(N)=O)C(=O)N[C@@H](CC(N)=O)C(N)=O)NC(=O)[C@H](CC(C)C)NC(=O)[C@H](CC(C)C)NC(=O)[C@@H](CCCNC(=N)N)NC(=O)[C@H](Cc2c[nH]c3ccccc23)NC(=O)[C@H](CC(C)C)NC(=O)[C@H](CC(N)=O)NC1=O)[C@H](C)O`, the Potency result in test [1], in test [2], in test [3] and in test [4] was “inactive” throughout.

As for `Cc1[nH]nc2ccc(-c3cncc(OC[C@@H](N)Cc4ccccc4)c3)cc12`, the Potency in test [1] is 0.432 µM (active); in test [2] it was 0.172 µM (active); in test [3], 1.37 µM (active); in test [4] it was 0.273 µM (active).

Consider `CCCn1c(=O)c2[nH]c(C34CC5CC3C[C@@H](C5)C4)nc2n(CCC)c1=O`, for which the Potency entry in test [1], in test [2], in test [3] and in test [4] was “inactive” each time.

As for `COc1cc(S(N)(=O)=O)cc(C(=O)O)c1OC`, the Potency result in test [1], in test [2], in test [3] and in test [4] was “inactive” each time.

Turning to `CC(C)(C(=O)NCC(F)(F)C(F)(F)F)C(=O)N[C@@H]1C(=O)Nc2ccccc2-c2ccccc21`, the Potency was 24.3 µM (active) in test [1], 19.3 µM (active) in test [2], 5.44 µM (active) in test [3] and 10.9 µM (active) in test [4].

Regarding `N#C/C(=C1\SCC(c2ccccc2Cl)S1)n1ccnc1` (configuration not stated), the Potency result in test [1], in test [2], in test [3] and in test [4] was “inactive” throughout.

Take `C[C@]12CC[C@H](O)CC1=CC[C@@H]1[C@H]2CC[C@]2(C)C(c3cccnc3)=CC[C@H]12`: the Potency result in test [1], in test [2], in test [3] and in test [4] was “inactive” throughout.

On to `CCOc1cc(NC(C)=O)ccc1C(=O)OC`, for which the Potency entry in test [1], in test [2], in test [3] and in test [4] was “inactive” in each case.

Regarding `c1ccc2[nH]ccc2c1`, the Potency result in test [1], in test [2], in test [3] and in test [4] was “inactive” each time.

In the case of `Cn1cncc1[C@@](N)(c1ccc(Cl)cc1)c1ccc2c(c1)c(-c1cccc(Cl)c1)cc(=O)n2C`, the Potency result in test [1] was “inactive”. The values for the Potency in test [2], in test [3] and in test [4] were 4.32 µM (active), 2.43 µM (active) and 1.37 µM (active), respectively.

On to `CC(=O)NC(C)c1ccc(Oc2ccc(OC(C)C)cc2)cc1` (configuration not stated), for which the Potency entry in test [1], in test [2], in test [3] and in test [4] was “inactive” in each case.

As to `C=CCn1c(=O)c2cnc(Nc3ccc(N4CCN(C)CC4)cc3)nc2n1-c1cccc(C(C)(C)O)n1`, the Potency is 0.685 µM (active) in test [1], 0.172 µM (active) in test [2], 0.611 µM (active) in test [3] and 0.968 µM (active) in test [4].

For the molecule `CN1CCN(c2c(F)cc3c(=O)c(C(=O)O)cn4c3c2OCN4C)CC1`, the Potency entry in test [1], in test [2], in test [3] and in test [4] was “inactive” each time.

Regarding `N#Cc1c(O)c2c(-c3ccc(-c4ccccc4O)cc3)csc2[nH]c1=O`, the Potency entry in test [1], in test [2], in test [3] and in test [4] was “inactive” in each case.

With `CN(C)CC/C=C1/c2ccccc2COc2ccc(CC(=O)O)cc21`, the Potency result in test [1], in test [2], in test [3] and in test [4] was “inactive” throughout.

For the molecule `Brc1ccccc1-c1ccccc1`, the Potency result in test [1], in test [2], in test [3] and in test [4] was “inactive” each time.

On to `Clc1ccccc1CN1CCc2sccc2C1`, for which the Potency result in test [1], in test [2], in test [3] and in test [4] was “inactive” throughout.
